Assay results reported in PubChem BioAssay (NCI).
Compounds without any hit were thinned out: in the full panel of roughly 79,000, 15% have a hit. Activity calls are given as the source filed them. No stated cut-off is given here; in the data, active means growth inhibition above about 70%; inactive means the rest.

Legend:
[1] = NCI Yeast Anticancer Drug Screen. Data for the rad52 strain (AID 147);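 further: 0% = growth of vehicle-treated control cultures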; details: S. cerevisiae rad52 mutant growth inhibition, hits give high values
In short: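 Measured: yeast growth inhibition. System: strain with a defined DNA damage repair alteration. Reference: vehicle-treated control cultures.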

[2] = NCI Yeast Anticancer Drug Screen. Data for the wt1 strain (AID 149);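 further: 0% = growth of vehicle-treated wt1 cultures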; details: S. cerevisiae wt1 strain (SPY 50644) growth inhibition, hits give high values
In short: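 Using yeast strain wt1, compound-induced growth inhibition was determined against vehicle-treated cultures.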

[3] = NCI Yeast Anticancer Drug Screen. Data for the rad50EPP+ strain (AID 151);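 further: 0% = growth of vehicle-treated control cultures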; details: S. cerevisiae rad50 mutant strain, hits give high values
In short: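 One strain with a rad50 alteration (rad50EPP+) was compound-treated, its growth then compared to that of vehicle controls.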

[4] = NCI Yeast Anticancer Drug Screen. Data for the mgt1 strain (AID 153); details: S. cerevisiae mgt1 mutant growth inhibition, hits give high values
In short: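 After exposure of the mgt1 yeast mutant to compound, growth was measured and reported as inhibition compared with vehicle controls.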

[5] = NCI Yeast Anticancer Drug Screen. Data for the rad50 strain (AID 155);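 further: 0% = growth of vehicle-only cultures of the same strain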; details: S. cerevisiae rad50 strain growth inhibition, hits give high values
In short: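 Relative growth inhibition (compound vs vehicle) was measured in yeast with a defined repair-gene alteration.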

[6] = NCI Yeast Anticancer Drug Screen. Data for the mec2-1 strain (AID 157); details: S. cerevisiae mec2-1 strain, hits give high values
In short: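 Test agents were screened against the mec2-1 yeast strain, with defined DNA repair or cell cycle alteration. Growth was scored as inhibition against vehicle-only controls.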

[7] = NCI Yeast Anticancer Drug Screen. Data for the rad14 strain (AID 159);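 further: 0% = growth of vehicle-treated control cultures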; details: S. cerevisiae rad14 strain growth inhibition, hits give high values
In short: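 Screen for anticancer potential: a yeast strain altered in DNA damage repair is grown with compound, and reduced growth is quantified against vehicle controls.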

[8] = NCI Yeast Anticancer Drug Screen. Data for the sgs1 mgt1 strain (AID 161);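 further: 0% = growth of cultures given vehicle only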; details: S. cerevisiae sgs1 mgt1 strain, hits give high values
In short: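 Genetically altered yeast, compound exposure, growth inhibition relative to vehicle.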

[9] = NCI Yeast Anticancer Drug Screen. Data for the CLN2oe strain (AID 163);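 further: 0% = growth of vehicle-only control cultures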; details: S. cerevisiae CLN2oe strain, hits give high values
In short: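 Here, growth inhibition in a cell-cycle-altered yeast strain after compound exposure was quantified against vehicle control growth.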

[10] = NCI Yeast Anticancer Drug Screen. Data for the cln2 rad14 strain (AID 165);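 further: 0% = growth equal to vehicle treated cultures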; details: S. cerevisiae cln2 rad14 strain, hits give high values
In short: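 Growth of compound-exposed yeast (cln2 rad14 genotype) measured and expressed as inhibition relative to vehicle.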

[11] = NCI Yeast Anticancer Drug Screen. Data for the bub3 strain (AID 167); details: S. cerevisiae bub3 mutant strain, hits give high values
In short: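 Screening used yeast with an engineered genetic alteration affecting cell cycle control. Compound-exposed cultures were compared with vehicle cultures, and reduced growth was taken as inhibition.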

[12] = NCI Yeast Anticancer Drug Screen. Data for the wt2 strain (AID 169);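 further: 0% = growth of vehicle-treated yeast cultures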; details: S. cerevisiae wt2 strain growth inhibition, hits give high values
In short: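 Genetically defined yeast strains from a DNA-repair/cell-cycle panel were used. Compound-exposed yeast growth was measured, and the inhibition was calculated relative to vehicle treatment.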

[13] = NCI Yeast Anticancer Drug Screen. Data for the mlh1 strain (AID 171);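 further: 0% = growth of vehicle-treated control cultures of the same strain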; details: S. cerevisiae mlh1 strain growth inhibition, hits give high values
In short: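 Here the genetically defined yeast mutant is grown with each compound, and the extent to which its growth falls below that of vehicle-exposed cells is reported.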

[14] = NCI Yeast Anticancer Drug Screen. Data for the sgs1 strain (AID 173);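 further: 0% = growth of vehicle-only control cultures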; details: S. cerevisiae sgs1 mutant, hits give high values
In short: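 Relative growth inhibition, referenced to vehicle, was determined in a yeast strain with a defined alteration affecting DNA damage repair or cell cycle control after compound exposure.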

[15] = NCI Yeast Anticancer Drug Screen. Data for the mlh1 rad18 strain (AID 175); details: S. cerevisiae mlh1 rad18 strain growth inhibition, hits give high values
In short: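 In this whole-cell yeast screen, a strain with altered DNA damage repair is challenged with compound, and its growth is measured against matched vehicle-treated controls.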

[16] = NCI Yeast Anticancer Drug Screen. Data for the rad18 strain (AID 177); details: S. cerevisiae rad18 mutant growth inhibition, hits give high values
In short: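 Screen uses a yeast strain with a defined lesion in DNA damage repair; compound effect is read as loss of growth compared to untreated vehicle cultures.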

[17] = at 5.0 µM (retest, dose inferred, filed as 0.5)
[18] = at 50.0 µM (retest, dose inferred, filed as 5.0)

Measured: growth inhibition

CCCCCCCCCCCCCCCCCCOCC(O)COP(=O)(O)OCC1OC(n2cc(F)c(=O)[nH]c2=O)CC1O (stereo unspecified)
active: [1]; at 33.0 µM 97% | [1]; at 100.0 µM 97% | [2]; at 100.0 µM 93% | [3]; at 11.0 µM 70% | [3]; at 33.0 µM 88% | [3]; at 100.0 µM 89% | [4]; at 33.0 µM 98% | [4]; at 100.0 µM 98% | [5]; [17] 91% | [5]; at 33.0 µM 96% | [5]; [18] 99% | [5]; at 50.0 µM 87.6% | [5]; at 100.0 µM 98% | [6]; at 11.0 µM 74% | [6]; at 33.0 µM 90% | [6]; [18] 99% | [6]; at 50.0 µM 88.5% | [6]; at 100.0 µM 96% | [7]; at 100.0 µM 95% | [8]; [18] 98% | [8]; at 50.0 µM 88.3% | [9]; at 33.0 µM 96% | [9]; at 100.0 µM 99% | [10]; [18] 96% | [10]; at 50.0 µM 89.8% | [11]; at 33.0 µM 74% | [11]; [18] 91% | [11]; at 50.0 µM 82.3% | [11]; at 100.0 µM 94% | [12]; at 33.0 µM 88% | [12]; at 100.0 µM 94% | [13]; at 33.0 µM 96% | [13]; at 100.0 µM 97% | [14]; at 11.0 µM 81% | [14]; at 33.0 µM 95% | [14]; at 100.0 µM 97% | [15]; [18] 99% | [15]; at 50.0 µM 91.2% | [16]; at 33.0 µM 97% | [16]; at 100.0 µM 98%
inactive: [1]; at 1.2 µM 15% | [1]; at 3.7 µM 16% | [1]; at 11.0 µM 61% | [2]; at 1.2 µM 17% | [2]; at 3.7 µM 4% | [2]; at 11.0 µM -7% | [2]; at 33.0 µM 16% | [3]; at 1.2 µM 42% | [3]; at 3.7 µM 38% | [4]; at 1.2 µM 30% | [4]; at 3.7 µM 25% | [4]; at 11.0 µM 64% | [5]; at 1.2 µM 18% | [5]; at 3.7 µM -10% | [5]; at 11.0 µM 54% | [6]; at 1.2 µM 4% | [6]; at 3.7 µM 12% | [6]; [17] 51% | [7]; at 1.2 µM 27% | [7]; at 3.7 µM 9% | [7]; at 11.0 µM -5% | [7]; at 33.0 µM 63% | [8]; [17] -34% | [9]; at 1.2 µM 30% | [9]; at 3.7 µM 28% | [9]; at 11.0 µM 60% | [10]; [17] 1% | [11]; at 1.2 µM 14% | [11]; at 3.7 µM 28% | [11]; [17] -12% | [11]; at 11.0 µM 1% | [12]; at 1.2 µM -57% | [12]; at 3.7 µM -83% | [12]; at 11.0 µM 58% | [13]; at 1.2 µM 32% | [13]; at 3.7 µM 19% | [13]; at 11.0 µM 54% | [14]; at 1.2 µM 26% | [14]; at 3.7 µM 19% | [15]; [17] 24% | [16]; at 1.2 µM 27% | [16]; at 3.7 µM -2% | [16]; at 11.0 µM 52%

OC(c1ccc(F)cc1)(c1ccc(F)cc1)C1CC1
inactive: [1]; at 1.2 µM -39% | [1]; at 3.7 µM -58% | [1]; at 11.0 µM -47% | [1]; at 33.0 µM 12% | [2]; at 1.2 µM -38% | [2]; at 3.7 µM -33% | [2]; at 11.0 µM -36% | [2]; at 33.0 µM -27% | [3]; at 1.2 µM -10% | [3]; at 3.7 µM -17% | [3]; at 11.0 µM -35% | [3]; at 33.0 µM -26% | [3]; at 100.0 µM 11% | [4]; at 1.2 µM -36% | [4]; at 3.7 µM -47% | [4]; at 11.0 µM -47% | [4]; at 33.0 µM -51% | [4]; at 100.0 µM 20% | [5]; at 1.2 µM -31% | [5]; at 3.7 µM -32% | [5]; [17] 59% | [5]; at 11.0 µM -26% | [5]; at 33.0 µM 32% | [5]; at 50.0 µM 62.9% | [6]; at 1.2 µM -87% | [6]; at 3.7 µM -42% | [6]; [17] 68% | [6]; at 11.0 µM -67% | [6]; at 33.0 µM -32% | [6]; at 50.0 µM 40.1% | [7]; at 1.2 µM -18% | [7]; at 3.7 µM -18% | [7]; at 11.0 µM -7% | [7]; at 33.0 µM 8% | [8]; [17] -4% | [8]; at 50.0 µM 51.4% | [9]; at 1.2 µM -16% | [9]; at 3.7 µM -3% | [9]; at 11.0 µM -9% | [9]; at 33.0 µM -8% | [10]; [17] 41% | [10]; at 50.0 µM 28.9% | [11]; at 1.2 µM -32% | [11]; at 3.7 µM -27% | [11]; [17] 20% | [11]; at 11.0 µM -13% | [11]; at 33.0 µM -16% | [11]; at 50.0 µM 64.8% | [12]; at 1.2 µM -25% | [12]; at 3.7 µM -25% | [12]; at 11.0 µM -5% | [12]; at 33.0 µM -28% | [13]; at 1.2 µM -39% | [13]; at 3.7 µM -64% | [13]; at 11.0 µM -66% | [13]; at 33.0 µM -42% | [14]; at 1.2 µM -62% | [14]; at 3.7 µM -43% | [14]; at 11.0 µM -52% | [14]; at 33.0 µM -42% | [15]; [17] 67% | [15]; at 50.0 µM 64% | [16]; at 1.2 µM -8% | [16]; at 3.7 µM -11% | [16]; at 11.0 µM -21% | [16]; at 33.0 µM 46%
active: [1]; at 100.0 µM 76% | [2]; at 100.0 µM 90% | [5]; [18] 99% | [5]; at 100.0 µM 94% | [6]; [18] 100% | [6]; at 100.0 µM 95% | [7]; at 100.0 µM 97% | [8]; [18] 77% | [9]; at 100.0 µM 93% | [10]; [18] 73% | [11]; [18] 81% | [11]; at 100.0 µM 96% | [12]; at 100.0 µM 87% | [13]; at 100.0 µM 92% | [14]; at 100.0 µM 86% | [15]; [18] 100% | [16]; at 100.0 µM 95%
